This note sets out measurements from PubChem BioAssay (NCATS).

Molecules are shown by their SMILES. Unmarked numbers belong to inactive results. Results filed as inconclusive are left out. Activity calls are given as the source filed them. The call rests on the fitted dose curve; in most records, active means well fitted curve in the direction sought with a large enough effect; inconclusive means small, poorly fitted or top-dose-only effect, or another doubt; inactive means no such curve, though single readings can be large; an effect the other way counts as inactive or inconclusive.

Experiment [1] has as its system Nanoluciferase (engineered Oplophorus gracilirostris luciferase). Nature of the experiment: Primary Nanoluciferase (NLuc) qHTS assay for identification of artifact compounds. (AID 1845222).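 Further: NLuc secreted into diluted conditioned medium of S16 cells; series mostly up to about 54 µM; 0% = DMSO and -100% = no enzyme.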 In short, it runs like this:
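qHTS format, against NLuc in S16 cell-conditioned medium. Nano-Glo substrate 1:100 was added after 15 min at room temperature. Luminescence was taken after a further 5 min.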
A general note: qHTS replaces the single test concentration by a dilution series.

A short description of experiment [2]: Primary redox qHTS assay for identification of artifact compounds. (AID 1845223).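 Further: 0% = DMSO and 100% = reference compound.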 In short, it runs like this:
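Redox-cycling detection via DTT (250 uM final) oxidation coupled to Amplex Red (25 uM)/HRP (250 mU/mL) in HBSS. 15 min preincubation plus 30 min after DTT, room temperature. Ex/Em 525/598 nm; 4-parameter Hill fit against DMSO and 10 uM DA3003.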

In experiment [3] the target is Cytochrome P450 3A4 (Homo sapiens) (UniProt P08684). Nature of the experiment: qHTS for inhibitors of CYP3A4 against the NCATS DSHEA and TCM libraries (AID 1919971).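 Further: on the % scale 0 is the no-effect control and ±100 the full control effect; inhibition lowers luminescence from luciferin made by CYP3A4.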 In short, it runs like this: (§1)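 Isoform-specific enzyme and substrate levels; enzyme-free wells as background. Reaction: 1x NADPH regenerating system, 30-45 min, room temperature, shielded from light; luminescent detection reagent added, 30 min.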

In experiment [4] the target is Cytochrome P450 2D6 (Homo sapiens) (UniProt P10635). Nature of the experiment: qHTS for inhibitors of CYP2D6 against the NCATS DSHEA and TCM libraries (AID 1919972). Further: on the % scale 0 is the no-effect control and ±100 the full control effect. In a few lines: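 qHTS, concentration–response format with most substances from 19.5 nM. CYP2D6 + pro-luciferin substrate, 15 min with compound, then 1x NADPH regen, 30–45 min RT dark. Glo detection 30 min, luminescence. Quinidine control.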

The target of experiment [5] is Cytochrome P450 2C9 (Homo sapiens) (UniProt P11712). In words: qHTS for inhibitors of CYP2C9 against the NCATS DSHEA and TCM libraries (AID 1919973).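 Further: luminogenic pro-luciferin CYP2C9 substrate turned into luciferin with NADPH regeneration; series mostly up to about 34 µM; on the % scale 0 is the no-effect control and ±100 the full control effect.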 In a few lines: as §1
Experiment [6] deals with Cytochrome P450 2C19 (Homo sapiens) (UniProt P33261). Nature of the experiment: qHTS for inhibitors of CYP2C19 against the NCATS DSHEA and TCM libraries (AID 1919974).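 Further: luminescence from luciferin released by CYP2C19 oxidation of a pro-luciferin substrate; on the % scale 0 is the no-effect control and ±100 the full control effect.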 In short, it runs like this: as §1
Experiment [7] in a line: KB-3-1 P-gp reporter qHTS against the NCATS DSHEA and TCM libraries (AID 1919975). Further: 0% is about no effect. In a few lines:
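Cell viability qHTS: 500 KB-3-1 cells/well, substances in titration, ~72 h, 37C; luminescent CellTiter-Glo read.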

Experiment [8] has as its target Cytochrome P450 1A2 (Homo sapiens) (UniProt P05177). Nature of the experiment: qHTS for inhibitors of CYPIA2 against the NCATS DSHEA and TCM libraries (AID 1919976).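 Further: light from luciferin formed by CYP1A2 from a pro-luciferin substrate; series mostly up to about 37 µM; on the % scale 0 is the no-effect control and ±100 the full control effect.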 In a few lines:
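Furafylline served as the plate control. Compounds met CYP1A2 and pro-luciferin substrate 15 min before NADPH regeneration solution (1x) was added; after 30-45 min at RT, P450-Glo reagent was added for 30 min and luminescence was measured.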

A short description of experiment [9]: qHTS Counterscreen for compound interference against the NCATS DSHEA and TCM libraries (AID 1919978).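 Further: compounds preincubated with 1 µM D-luciferin or buffer before detection reagent; % of control where 0% means no effect.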 The note with it: firefly luciferase detection reagent interference, luminescence. In short, it runs like this:
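Interference check: test samples were incubated with D-luciferin (final 1 uM) or buffer only for 15 min, room temperature, in a qHTS titration up to 39.8 uM, then developed with detection reagent and read by luminescence.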

Cytochrome P450 2C9 (Homo sapiens), sequence (P11712 whole entry, looked up): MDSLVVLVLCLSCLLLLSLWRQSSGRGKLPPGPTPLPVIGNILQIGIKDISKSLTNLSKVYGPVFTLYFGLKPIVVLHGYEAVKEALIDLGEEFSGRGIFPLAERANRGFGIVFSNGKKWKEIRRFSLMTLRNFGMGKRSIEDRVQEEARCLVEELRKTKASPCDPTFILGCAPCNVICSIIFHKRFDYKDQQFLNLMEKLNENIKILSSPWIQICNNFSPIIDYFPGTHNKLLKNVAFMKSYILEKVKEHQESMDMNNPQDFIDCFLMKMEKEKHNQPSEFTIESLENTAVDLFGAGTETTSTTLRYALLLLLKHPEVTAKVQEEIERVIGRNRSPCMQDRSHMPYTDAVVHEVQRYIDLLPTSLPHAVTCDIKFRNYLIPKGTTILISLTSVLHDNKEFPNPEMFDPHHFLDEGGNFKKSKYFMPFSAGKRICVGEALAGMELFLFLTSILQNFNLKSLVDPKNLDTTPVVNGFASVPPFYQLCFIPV
Cytochrome P450 2C19 (Homo sapiens), sequence (P33261 whole entry, looked up): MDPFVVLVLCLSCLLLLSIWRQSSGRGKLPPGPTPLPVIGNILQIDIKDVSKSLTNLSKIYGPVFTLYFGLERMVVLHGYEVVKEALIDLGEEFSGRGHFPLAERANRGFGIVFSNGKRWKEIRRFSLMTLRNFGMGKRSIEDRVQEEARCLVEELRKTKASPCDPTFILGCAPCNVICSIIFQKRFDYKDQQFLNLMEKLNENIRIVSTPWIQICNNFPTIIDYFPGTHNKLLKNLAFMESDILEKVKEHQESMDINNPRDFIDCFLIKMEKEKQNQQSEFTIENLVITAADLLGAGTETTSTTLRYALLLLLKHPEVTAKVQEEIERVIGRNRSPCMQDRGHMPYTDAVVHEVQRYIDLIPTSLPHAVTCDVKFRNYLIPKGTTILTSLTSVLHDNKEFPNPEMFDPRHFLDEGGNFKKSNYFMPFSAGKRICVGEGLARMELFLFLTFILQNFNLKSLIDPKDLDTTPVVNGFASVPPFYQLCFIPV
Cytochrome P450 3A4 (Homo sapiens), sequence (P08684 whole entry, looked up, canonical isoform): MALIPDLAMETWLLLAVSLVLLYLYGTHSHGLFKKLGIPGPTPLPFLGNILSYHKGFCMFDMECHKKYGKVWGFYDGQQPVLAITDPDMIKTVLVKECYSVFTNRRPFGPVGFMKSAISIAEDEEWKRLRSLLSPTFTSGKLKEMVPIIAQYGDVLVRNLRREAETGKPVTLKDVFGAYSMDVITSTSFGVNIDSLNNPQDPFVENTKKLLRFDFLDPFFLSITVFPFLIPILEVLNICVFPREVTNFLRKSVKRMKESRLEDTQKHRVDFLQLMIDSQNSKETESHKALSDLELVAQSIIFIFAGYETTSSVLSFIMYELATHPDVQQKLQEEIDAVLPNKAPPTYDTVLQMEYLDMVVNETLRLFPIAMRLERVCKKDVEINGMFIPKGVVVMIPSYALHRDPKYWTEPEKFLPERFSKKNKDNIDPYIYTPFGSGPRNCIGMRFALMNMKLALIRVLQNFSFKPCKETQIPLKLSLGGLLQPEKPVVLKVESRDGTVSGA
Cytochrome P450 1A2 (Homo sapiens), sequence (P05177 whole entry, looked up): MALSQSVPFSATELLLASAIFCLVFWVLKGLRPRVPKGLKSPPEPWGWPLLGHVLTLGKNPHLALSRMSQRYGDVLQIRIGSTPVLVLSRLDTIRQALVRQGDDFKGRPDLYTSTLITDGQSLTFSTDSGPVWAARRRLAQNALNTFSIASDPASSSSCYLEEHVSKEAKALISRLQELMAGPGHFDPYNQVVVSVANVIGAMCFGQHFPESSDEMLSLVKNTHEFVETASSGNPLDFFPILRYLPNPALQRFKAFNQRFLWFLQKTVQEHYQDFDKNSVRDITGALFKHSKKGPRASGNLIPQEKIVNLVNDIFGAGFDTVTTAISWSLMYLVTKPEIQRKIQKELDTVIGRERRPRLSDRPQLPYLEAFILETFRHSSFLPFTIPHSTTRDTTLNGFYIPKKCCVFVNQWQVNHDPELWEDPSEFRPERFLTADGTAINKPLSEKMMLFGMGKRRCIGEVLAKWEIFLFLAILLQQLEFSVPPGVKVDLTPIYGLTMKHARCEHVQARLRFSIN
Cytochrome P450 2D6 (Homo sapiens), sequence (P10635 whole entry, looked up): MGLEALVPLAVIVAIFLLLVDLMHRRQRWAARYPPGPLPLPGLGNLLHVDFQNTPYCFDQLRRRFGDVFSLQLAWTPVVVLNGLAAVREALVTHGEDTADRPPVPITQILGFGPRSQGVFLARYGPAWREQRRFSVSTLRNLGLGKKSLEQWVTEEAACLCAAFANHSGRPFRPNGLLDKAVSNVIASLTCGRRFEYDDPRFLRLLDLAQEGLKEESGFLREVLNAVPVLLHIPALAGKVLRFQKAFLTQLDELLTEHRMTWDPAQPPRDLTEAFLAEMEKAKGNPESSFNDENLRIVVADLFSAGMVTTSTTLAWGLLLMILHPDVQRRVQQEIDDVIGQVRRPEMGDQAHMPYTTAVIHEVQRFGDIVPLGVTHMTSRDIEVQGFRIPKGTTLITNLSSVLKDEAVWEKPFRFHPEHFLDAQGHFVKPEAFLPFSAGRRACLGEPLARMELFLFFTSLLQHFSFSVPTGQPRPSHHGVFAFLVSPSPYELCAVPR

On to `COC(=O)C1C(CC(C)=O)C=CC(O)C12Oc1cc(C)cc(O)c1C2=O` (stereo not given), for which the Potency entry in experiment [1] and in experiment [2] was “inactive” each time.
Regarding `CC(O)(CC(=O)O)CC(=O)O[C@@H]1[C@@H](O)[C@H](OCCc2ccccc2)O[C@H](CO)[C@H]1O` (stereo not given in full), in experiment [2], the Potency entry is “inactive”.
Take `CC1(C)CC[C@]2(C(=O)O)CC[C@]3(C)C(=CCC4[C@@]5(C)CC[C@H](O[C@@H]6O[C@H](C(=O)O)[C@@H](O)[C@H](O)[C@H]6O)C(C)(CO)C5CC[C@]43C)C2C1` (stereo not given in full): the Potency entry in experiment [1] and in [2] was “inactive” each time.
For the molecule `C[C@@H]1C(=O)O[C@H]2CC34[C@H]5C[C@@H](C(C)(C)C)C36[C@@H](OC(=O)[C@@H]6O)OC4(C(=O)O5)[C@]21O` (stereo not given in full), the Potency result in experiment [1] and in [2] was “inactive” each time.
Consider `O=c1c2cccnc2n(-c2cccc([N+](=O)[O-])c2)c(=O)n1Cc1ccncc1`, for which the Potency entry in [1] and in [2] was “inactive” throughout.
`CN(NC(=O)CC(=O)NN(C)C(=S)c1ccccc1)C(=S)c1ccccc1`: the Potency result in experiment [1] and in [2] was “inactive” each time.
For `CC(=O)O[C@H]1[C@H](C)[C@@H](O)[C@H]2[C@@H]1C=C(C(=O)O)[C@H]1C[C@@H]3[C@H]([C@H]21)[C@H]1C(=O)O[C@@H]2CC[C@@]3(C)O[C@]1(O)[C@@H]2C`, the Potency result in experiment [1] and in [2] was “inactive” each time.
As to `CC1(O)CCC2C(C(=O)O)=COC(OC3OC(CO)C(O)C(O)C3OC(=O)/C=C/c3ccc(O)cc3)C21` (stereo not given), the Potency result in [1] and in experiment [2] was “inactive” throughout.
Regarding `CC1(CCC(=O)O)C(=O)C=CC23CC4CC(OC4(C)C2O)C13` (stereo not given), the Potency entry in [1] and in experiment [2] was “inactive” in each case.
Turning to `N#Cc1ccc2[nH]c(O)c(-c3ccc(CN4CCOCC4)cn3)c2c1`, the Potency result in experiment [1] and in experiment [2] was “inactive” throughout.
With `C=CCc1ccc(O[C@@H]2O[C@H](CO[C@@H]3O[C@@H](C)[C@H](O)[C@@H](O)[C@H]3O)[C@@H](O)[C@H](O)[C@H]2O)cc1`, the Potency result in experiment [1] and in [2] was “inactive” each time.
For the molecule `COC1=Cc2c(nc3n(c2=O)C(C)C(=O)NC3(O)C(C)C)OC=C1` (stereo not given), the Potency entry in [1] and in experiment [2] was “inactive” each time.
As for `CCCCCCCC(=O)O`, the molecule was classed as inactive in [3], in [4], in experiment [7] and in [8]. In addition, the Potency result in experiment [5] and in [6] was “inactive” throughout. The max response in experiment [9] is 5.32%.
On to `CC(=O)c1cnc2ccc(-c3cc(Cl)c(O)c(Cl)c3)nc2c1NC1CCC(CN(C)C)CC1` (stereo not given), for which, in experiment [2], the redox activity (% of DA3003) is 2.52% [at 11.5 µM].
Regarding `O=C(O)CCc1cc2ccoc2cc1O[C@@H]1O[C@H](CO[C@@H]2OC[C@](O)(CO)[C@H]2O)[C@@H](O)[C@H](O)[C@H]1O`, the Potency result in experiment [1] and in experiment [2] was “inactive” throughout.
For `Oc1cc(O)c2c(c1)OC(c1ccc(O)c(O)c1)C(O)C2` (stereo not given), the molecule was called inactive in experiment [3], in experiment [4], in experiment [7] and in experiment [8]. Besides, the Potency entry in [5] and in experiment [6] was “inactive” in each case. The max response in experiment [9] is 0.755%.
Consider `CCC/C=C/C(=O)O[C@H]1CC(C)(C)CC2[C@]13[C@H](O)O[C@@]21CCC2[C@@]4(C)CC[C@H](O[C@@H]5O[C@H](C(=O)O)[C@@H](O)[C@H](O[C@@H]6O[C@H](CO)[C@H](O)[C@H](O)[C@H]6O[C@@H]6O[C@@H](C)[C@H](O)[C@@H](O)[C@H]6O[C@@H]6OC[C@](O)(CO)[C@H]6O)[C@H]5O[C@@H]5O[C@H](CO)[C@H](O)[C@H](O)[C@H]5O)C(C)(C)C4CC[C@@]2(C)[C@]1(C)C[C@H]3OC(C)=O` (stereo not given in full), for which the activity, negative = inhibition in experiment [1] was 4.57% [at 11.6 µM]. Further, the redox activity (% of DA3003) in experiment [2] was -2.32% [at 11.5 µM].
Consider `CC1=C2C(=O)C=C(CO)[C@@H]2[C@H]2OC(=O)[C@H](C)[C@@H]2[C@@H](O)C1`, for which the Potency result in experiment [1] and in experiment [2] was “inactive” each time.
Consider `C=C[C@H]1[C@H](O[C@@H]2O[C@H](CO)[C@@H](O)[C@H](O)[C@H]2O)OC=C(C(=O)OC)[C@H]1C[C@@H]1N[C@H](C(=O)O)Cc2c1[nH]c1ccccc21`, for which the Potency entry in experiment [2] is “inactive”.
For `Cc1c(C)c2c(c(C)c1O)CC[C@@](C)(CCC[C@H](C)CCC[C@H](C)CCCC(C)C)O2`, the molecule was classed as inactive in [3], in experiment [7] and in experiment [8]. In addition, the Potency entry in [5] and in experiment [6] was “inactive” throughout. In addition, the max response in [9] is -0.537%.
With `CCC(C)C(=O)O[C@@H]1[C@@H](O)[C@@H](O[C@H]2O[C@H](CO)[C@@H](O)[C@H](O)[C@H]2O)O[C@H](CO)[C@H]1O` (stereo not given in full), the Potency entry in experiment [2] is “inactive”.
On to `Cc1coc2c1CC1OC1(C)CCC1OC1(C)C2` (stereo not given), for which the Potency result in [1] and in experiment [2] was “inactive” each time.
Take `C[C@@H]1C[C@H]2[C@@H]3CCC4=CC(=O)C=C[C@]4(C)[C@@]3(F)[C@@H](O)C[C@]2(C)[C@@]1(O)C(=O)COP(=O)(O)O`: the Potency entry in experiment [1] and in experiment [2] was “inactive” each time.
With `COC1C2=C(COC2=O)C2(C)CCCC(C)(CO)C2C1OC(=O)c1ccccc1` (stereo not given), the Potency result in [1] and in experiment [2] was “inactive” in each case.
Consider `C[C@@H](Nc1cc(NS(=O)(=O)N2CCC2)nc(SCc2cccc(F)c2F)n1)[C@@H](O)CO`, for which the Potency entry in experiment [1] and in [2] was “inactive” each time.
